About 83,000 compounds went through this panel and 20% of them were active in at least one assay; those are over-represented in the sample as a whole.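 A percent growth of 40 corresponds to 60% growth inhibition; 0 means no net growth; -100 means all cells died. Active threshold: below 10.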 Values without a mark were called inactive. Active and inactive are the calls of the source.
Experiments:
Assay in all cases: NCI-60 one-dose screen, 48 h (100 = growth as untreated, 0 = no growth, -100 = all killed)
Settings in all cases: 10 µM unless noted
SK-MEL-2 melanoma = tested on: SK-MEL-2 melanoma
EKVX NSCLC = tested on: EKVX NSCLC
SN12C renal = tested on: SN12C renal
UO-31 renal = tested on: UO-31 renal
TK-10 renal = tested on: TK-10 renal
ACHN renal = tested on: ACHN renal
CAKI-1 renal = tested on: CAKI-1 renal
A498 renal = tested on: A498 renal
CCRF-CEM leukemia = tested on: CCRF-CEM leukemia
MOLT-4 leukemia = tested on: MOLT-4 leukemia

SMILES | growth (SK-MEL-2 melanoma) | growth (EKVX NSCLC) | growth (SN12C renal) | growth (UO-31 renal) | growth (TK-10 renal) | growth (ACHN renal) | growth (CAKI-1 renal) | growth (A498 renal) | growth (CCRF-CEM leukemia) | growth (MOLT-4 leukemia)
O=S(O)c1cc(Cl)cc(Cl)c1OCc1ccccc1 | 105% | 99.1% | 98.4% | 90.3% | 101% | 110% | 99% | 80% | 102% | 101%
COc1cc2ncnc(Nc3ccc(F)c(Cl)c3)c2cc1OCC(=O)N1CCOCC1 | 87.1% | 63.3% | 80.3% | 52.4% | 20.8% | 31.9% | 48.4% | 66.2% | 91.6% | 91.5%
COc1ccc(N=C2NN=C(c3c[nH]c4ccccc34)CS2)cc1OC | 19.1% | 63.3% | 70.7% | 35.9% | 96% | 62.8% | 63.8% | 62.5% | 39.5% | 39.9%
COc1ccc(/C=C(/C(=O)N2CCNCC2)c2cc(OC)c(OC)c(OC)c2)cc1O | 10.8% | 84.1% | 54.6% | 89.7% | 92.4% | 103% | 93.1% | 59% | 15.4% | 25.5%
N#CC1=C(N)Oc2c(sc3c(F)cccc23)C1c1ccc([N+](=O)[O-])cc1 (stereo not given) | -42.2% (active) | -2.24% (active) | -79% (active) | -26.4% (active) | -7.94% (active) | -2.28% (active) | 0.858% (active) | -36.3% (active) | 3.46% (active) | -1.93% (active)
CC(C)n1c2ccc(Br)cc2c2c3c(c4c5ccccc5ccc4c21)C(=O)NC3=O | 111% | 86.1% | 85.9% | 59.2% | 91.8% | 68.4% | 82.5% | 71.8% | 90.1% | 75.1%
CC1=C2CC/C(C)=C/CC[C@]3(C)O[C@H]3CC/C(C)=C/[C@H]2OC1 | 92.6% | 103% | 95.5% | 84.7% | 100% | 90.9% | 87% | 97% | 84.9% | 86.5%
O=C(NCCCCO)c1cncnc1Nc1ccc2c(ccn2Cc2cccc(F)c2)c1 | 106% | 85.1% | 87.7% | 67% | 98.7% | 86.3% | 79.8% | 69.5% | 103% | 88.3%
O=C(Cc1ccc(/C=C/C(=O)c2ncc[nH]2)cc1)Nc1cc(F)c(F)c(F)c1 | 114% | 92.7% | 56.2% | 46.7% | 87.5% | 93.2% | 56.2% | 84.8% | 20.3% | 26.7%
COc1cc2ncnc(Nc3ccc(S(=O)(=O)Nc4nccs4)cc3)c2cc1OCCCN1CCCC1 | 114% | 107% | 99.9% | 84.9% | 123% | 108% | 100% | 104% | 100% | 104%
Cc1nc2sc(C(=O)Nc3cccc4ccccc34)c(N)c2cc1C(=O)c1ccccc1 | 46.6% | 46% | 36.6% | 43.5% | 66.1% | 41.6% | 36.5% | -10.9% (active) | 12% | 21.4%
N#Cc1c(-c2ccc(Cl)cc2)nc(NN=Cc2ccc[nH]2)nc1N1CCOCC1 | 98.8% | 66% | 40.1% | 14.8% | 63.3% | 82.5% | 63.2% | 31.7% | 20.8% | 17.4%
COc1cc(OC)c2c(=O)c3c(CC=C(C)C)cc(OC)c(O)c3oc2c1 | 91.4% | 89.6% | 96% | 72% | 82.9% | 79.7% | 75.3% | 67.7% | 76.9% | 66.4%
O=C(/C=C/C12c3ccccc3C(c3ccccc31)C1C(=O)NC(=O)C12)c1ccc(Cl)cc1Cl (stereo not given) | -2.62% (active) | 36.4% | 9.38% (active) | 32.4% | 22.4% | 28.2% | 25.5% | 35.7% | -8.25% (active) | -0.49% (active)
CCCCCCCCn1ccc2cc(NC(=O)CN3CCN(c4cc(C)nc(Cl)n4)CC3)ccc21 | 109% | 64.4% | 100% | 63.5% | 95.1% | 86.3% | 92.6% | 97.5% | -35.7% (active) | 26.2%
CCOC(=O)NC(=S)n1oc(=O)c2ccccc21 | 110% | 101% | 102% | 82.2% | 109% | 101% | 90.4% | 103% | 101% | 95.9%
CCN1CCN(CCNc2nccc(-c3c(-c4ccc(F)c(O)c4)nc4occn34)n2)S1(=O)=O | 1.39% (active) | 47.9% | 33.9% | 4.38% (active) | 44.9% | 16.5% | 18.5% | 49.1% | 9.35% (active) | -9.69% (active)
COc1ccc(C2[C@@H](Cl)C(=O)N2c2cc(OC)c(OC)c(OC)c2)cc1Cl (stereo not given in full) | 15% | 35.4% | 29.1% | 45.3% | 63.9% | 33.6% | 26.5% | -6% (active) | 9.36% (active) | 13.5%
c1ccc(Nc2nc3c(s2)CCc2c[nH]cc2-3)nc1 | 99.2% | 75.3% | 106% | 59.4% | 159% | 92.3% | 97.3% | 81% | 9.72% (active) | 64.7%
O=c1c2ccccc2n(C[C@H]2CO2)c2ccccc12 | -64.5% (active) | 16.3% | 6.14% (active) | -27.5% (active) | 4.13% (active) | -26.6% (active) | -9.84% (active) | 96.1% | 6.9% (active) | 0.563% (active)
Nc1ccc(-c2ccncc2)cc1NC(=O)N1CCCC1 | 87.9% | 104% | 100% | 88.7% | 85.2% | 108% | 95% | 76.8% | 88.1% | 87%
COC1C(O)CC(OC2CC(OC3CC(O[C@@H]4C(=O)c5c(cc6cc(OC7CC(OC8CC(O)C(O)C(C)O8)C(O)C(C)O7)c(C)c(O)c6c5O)CC4[C@H](OC)C(=O)O)OC(C)C3O)OC(C)C2O)OC1C (stereo not given in full) | -34.2% (active) | 40.4% | 20.7% | 1.52% (active) | 34.1% | 2.86% (active) | 18.1% | -15.2% (active) | 46.1% | 27.2%
CC(O)CNC(Cc1ccccc1)c1ccc2c(c1)OCO2 (stereo not given) | 65% | 96.6% | 105% | 69.7% | 82.9% | 101% | 93.1% | 89.9% | 96.3% | 95.4%
C=C(C)[C@@H]1CC[C@]2(C(=O)N3CCNCC3)CC[C@]3(C)[C@H](CC[C@@H]4[C@@](C)(CCC(=O)N5CCNCC5)[C@H](C(=C)C)CC[C@]43C)[C@@H]12 | 102% | 102% | 91.4% | 64.3% | 93.6% | 93.9% | 92.7% | 76.2% | 3.76% (active) | 24.7%
C=C(C)[C@@H]1CC[C@]2(CO)CC[C@]3(C)[C@H](CC[C@@H]4[C@@](C)(CCCN)[C@H](C(=C)C)CC[C@]43C)[C@@H]12 | -61.6% (active) | -12.9% (active) | -97.6% (active) | -43.4% (active) | -62.9% (active) | -100% (active) | -54.9% (active) | -85.7% (active) | -16% (active) | -32.4% (active)
CN(C)c1ccc(/C=N\NC(=O)c2ccc3nc(-c4ccc(Cl)cc4)[nH]c3c2)cc1 | 83.3% | 73.2% | 41.2% | 75.4% | 94.4% | 35.7% | 84.9% | 72.9% | 21.4% | 23.6%

— PubChem BioAssay (NCI)
